Test results reported in PubChem BioAssay (NCATS).
Values joined by “and” are separate entries in the source; they are usually repeats but may differ in a detail not shown here. Equal entries are not always repeated. Records with an inconclusive call do not appear. Where a call stands in place of a potency, no number is given. Active and inactive are the calls of the source. Unless noted, the call rests on the fitted dose curve.

target: Estrogen receptor (Homo sapiens) (UniProt P03372); assay: qHTS assay for small molecule agonists of estrogen receptor alpha signaling (AID 588514); settings: ER-alpha-UAS-bla HEK293, beta-lactamase ratio, 18 h; series mostly up to 76.8 µM; further: nearly all actives have a fitted effect of over 70% in size; further: potency means the concentration at half of the fitted maximal effect
Sequence (P03372 whole entry, looked up): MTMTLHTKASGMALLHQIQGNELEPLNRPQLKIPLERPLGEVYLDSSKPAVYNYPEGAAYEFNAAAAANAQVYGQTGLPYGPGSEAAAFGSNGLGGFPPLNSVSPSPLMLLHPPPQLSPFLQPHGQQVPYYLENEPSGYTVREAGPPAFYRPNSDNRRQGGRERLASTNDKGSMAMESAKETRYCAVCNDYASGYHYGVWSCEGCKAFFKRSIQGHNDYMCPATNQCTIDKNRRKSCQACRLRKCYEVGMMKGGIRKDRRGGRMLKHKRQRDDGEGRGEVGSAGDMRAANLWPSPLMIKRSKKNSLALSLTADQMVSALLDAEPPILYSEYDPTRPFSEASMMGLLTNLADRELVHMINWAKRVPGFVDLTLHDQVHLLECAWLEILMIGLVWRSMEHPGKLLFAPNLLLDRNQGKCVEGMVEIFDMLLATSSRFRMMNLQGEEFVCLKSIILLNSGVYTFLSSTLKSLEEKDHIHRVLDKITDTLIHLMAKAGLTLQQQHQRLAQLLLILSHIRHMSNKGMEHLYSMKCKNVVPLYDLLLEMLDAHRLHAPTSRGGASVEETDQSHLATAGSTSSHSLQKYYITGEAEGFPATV
Outline: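 EC50 and efficacy came from Hill fits of beta-lactamase reporter signal (CCF4 dye, 2 h at room temperature) scaled between DMSO and 20 nM 17-beta-estradiol. Agonist mode: HEK293 ER-alpha-UAS-bla cells in charcoal/dextran-stripped serum medium, 18 h compound exposure at 37 C.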

Compound | Potency
Brc1ccccc1 | inactive
CCOP(=S)(OCC)SCSC(C)(C)C | inactive
C=C(C)C#N | 35.5 µM (active)
CCSC(=O)Cl | inactive
Cc1cccc([N+](=O)[O-])c1 | inactive
CC(C)(C)OOC(C)(C)C | inactive
C=C(C)C(=O)OCC1CO1 (stereo not given) | inactive
Cc1ccc([N+](=O)[O-])cc1C | inactive
O=[N+]([O-])c1ccc(Cl)c(Cl)c1 | inactive
C=CC(=C)C | inactive
Cc1ccc2ccccc2c1 | inactive
Nc1ccccc1Cl | inactive
Clc1ccc2ccccc2c1 | inactive
[O-][Br+2]([O-])O | inactive
Clc1nc(Cl)nc(Nc2ccccc2Cl)n1 | inactive
OCC1CO1 (stereo not given) | inactive
C=CCOC(=O)c1ccccc1N | inactive
CC(C)(c1ccccc1)c1ccc(O)cc1 | 1.78 µM (active) and 3.16 µM (active)

Compound | Potency
CCN(CC)c1ccccc1 | inactive
S=C=Nc1cccc2ccccc12 | inactive
O=NN(CCO)CCO | inactive
C=CCOC(C)=O | inactive
CCCC(=O)Cl | inactive
NC(=S)Nc1ccccc1 | inactive
O=C(Cl)/C=C/C(=O)Cl | inactive
C=C(Cl)Cl | inactive
ClCBr | inactive
COc1ccc(C=O)cc1OC | inactive
C=CC(=O)OCC | inactive
c1nc[nH]n1 | inactive
c1ccc2c(c1)CCCC2 | inactive
CCCSC(=O)Cl | inactive
Clc1cccc(C(Cl)(Cl)Cl)n1 | inactive
O=NN(c1ccccc1)c1ccccc1 | inactive
C1CCC2CCCCC2C1 (stereo not given) | inactive
CC(O)CCl (stereo not given) | inactive

target: Androgen receptor (Homo sapiens) (UniProt P10275); assay: qHTS assay for small molecule agonists of androgen receptor signaling (AID 588515; active means well fitted curve in the direction sought with a large enough effect in the signal ratio, with a control signal flat; the % refers to the signal ratio); settings: AR-UAS-bla HEK293, beta-lactamase ratio, agonist 16 h; hits give high values
Sequence (P10275 whole entry, looked up): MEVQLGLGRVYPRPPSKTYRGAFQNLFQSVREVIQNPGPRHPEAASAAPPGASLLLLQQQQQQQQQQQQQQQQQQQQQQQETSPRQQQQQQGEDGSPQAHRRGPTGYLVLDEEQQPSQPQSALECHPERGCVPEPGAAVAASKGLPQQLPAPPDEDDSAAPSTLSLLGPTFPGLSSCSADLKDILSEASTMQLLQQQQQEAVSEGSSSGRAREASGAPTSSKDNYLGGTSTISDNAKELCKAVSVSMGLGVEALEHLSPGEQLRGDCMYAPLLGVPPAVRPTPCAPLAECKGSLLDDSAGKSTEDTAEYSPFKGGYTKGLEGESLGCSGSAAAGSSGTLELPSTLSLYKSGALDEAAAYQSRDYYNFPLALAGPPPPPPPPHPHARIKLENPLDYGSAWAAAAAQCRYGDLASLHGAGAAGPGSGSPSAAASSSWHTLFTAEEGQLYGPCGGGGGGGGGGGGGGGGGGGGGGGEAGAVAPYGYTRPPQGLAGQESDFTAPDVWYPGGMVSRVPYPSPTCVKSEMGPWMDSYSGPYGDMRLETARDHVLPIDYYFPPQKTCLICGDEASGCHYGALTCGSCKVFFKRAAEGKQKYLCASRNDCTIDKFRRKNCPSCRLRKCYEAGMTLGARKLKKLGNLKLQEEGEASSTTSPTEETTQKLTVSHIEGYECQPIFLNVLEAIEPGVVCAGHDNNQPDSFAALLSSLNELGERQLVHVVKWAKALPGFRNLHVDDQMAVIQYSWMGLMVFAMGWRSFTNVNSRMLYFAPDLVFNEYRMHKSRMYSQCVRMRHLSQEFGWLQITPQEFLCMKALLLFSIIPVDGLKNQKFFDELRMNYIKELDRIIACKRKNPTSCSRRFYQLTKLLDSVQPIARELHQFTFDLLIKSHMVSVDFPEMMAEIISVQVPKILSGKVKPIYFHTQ
Outline: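 Stimulation of an AR-responsive β-lactamase reporter in GripTite HEK293 cells was measured after 16 h compound exposure at 37 °C, via CCF4 fluorescence after 2 h RT. EC50 from Hill fits, normalized to R1881 at 30 nM.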

Compound | activation
Brc1ccccc1 | 9.26% (inactive) and -0.282% (inactive)
CCSC(=O)Cl | 5.7% (inactive)
Cc1ccc2ccccc2c1 | 23% (inactive)
Nc1ccccc1Cl | 9.37% (inactive)
Clc1ccc2ccccc2c1 | 11.2% (inactive)
[O-][Br+2]([O-])O | 4.89% (inactive) and 1.1% (inactive)
CCN(CC)c1ccccc1 | 12.2% (inactive)
S=C=Nc1cccc2ccccc12 | -5.44% (inactive)
O=NN(CCO)CCO | 14% (inactive)
C=CCOC(C)=O | -7.35% (inactive)
O=C(Cl)/C=C/C(=O)Cl | 8.8% (inactive)
C=C(Cl)Cl | 2.29% (inactive)
c1ccc2c(c1)CCCC2 | -2.87% (inactive)
Clc1cccc(C(Cl)(Cl)Cl)n1 | -4.18% (inactive)
